From PubChem BioAssay

target: 6-phosphogluconate dehydrogenase, decarboxylating (Homo sapiens) (UniProt P52209); test: 6PGD enzyme inhibitors, primary screen, biochemical, human, recombinant enzyme, NADPH absorbance (AID 1159550); conditions: recombinant 6PGD, NADPH absorbance 341 nm; at 10 µM; stronger effect = higher value
Sequence (P52209 whole entry, looked up): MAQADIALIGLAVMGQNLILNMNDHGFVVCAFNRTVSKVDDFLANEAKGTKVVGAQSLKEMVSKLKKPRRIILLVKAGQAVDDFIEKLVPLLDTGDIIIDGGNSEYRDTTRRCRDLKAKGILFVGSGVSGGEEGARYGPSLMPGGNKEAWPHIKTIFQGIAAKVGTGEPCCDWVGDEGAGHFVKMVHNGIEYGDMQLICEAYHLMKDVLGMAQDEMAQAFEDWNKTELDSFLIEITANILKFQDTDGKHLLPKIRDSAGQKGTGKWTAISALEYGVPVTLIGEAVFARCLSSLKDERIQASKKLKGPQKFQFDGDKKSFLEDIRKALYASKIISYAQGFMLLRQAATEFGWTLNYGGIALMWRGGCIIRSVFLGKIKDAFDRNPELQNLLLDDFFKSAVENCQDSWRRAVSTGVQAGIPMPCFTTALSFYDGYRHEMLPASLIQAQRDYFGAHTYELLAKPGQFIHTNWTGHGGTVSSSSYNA

inhibition, inactive:
COc1ccc(C2COc3c(ccc(O)c3OC)C2)c(OC)c1O (configuration not stated) -5.05%
CC(=O)O[C@@H]1CC2C(C)(C)C(=O)CC[C@]2(C)C2CC[C@]3(C)C(=CC(=O)O[C@H]3c3ccoc3)[C@@]21C (some centres not stated) 14.2%
CC(=O)O[C@@H]1CC2C(C)(C)C=CC(=O)[C@]2(C)C2CC[C@@]3(C)[C@H](c4ccoc4)OC(=O)C4OC43[C@@]21C (some centres not stated) -6.87%
CC(=O)O[C@@H]1CC2C(C)(C)[C@H](O)C[C@H](O)[C@]2(C)C2CC[C@@]3(C)C(=CC(=O)O[C@H]3c3ccoc3)[C@@]21C (some centres not stated) 13.2%
CC(=O)O[C@H]1CC[C@]2(C)C(C[C@@H](OC(C)=O)[C@]3(C)C4=CC(=O)OC(c5ccoc5)[C@@]4(C)CCC23)C1(C)C (some centres not stated) 5.97%
CC[C@@H](CC[C@@H](C)[C@H]1CC[C@H]2[C@@H]3CC=C4C[C@@H](O)CC[C@]4(C)[C@H]3CC[C@]12C)C(C)C 10.4%
CCC[C@H]1CC2=C(C[C@@H](CC)CC3=C1C(=O)OC3=O)C(=O)OC2=O -4.81%
